Experimental data as given in PubChem BioAssay AID743360 (Molecular Libraries Program, Specialized Chemistry Center, …, 2014).
Unmarked numbers belong to inactive results. Activity calls are given as the source filed them.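 Rule for the calls: active = calcium retention capacity relative to untreated control above about 1.1 ratio (limit read from the data); inactive = the rest.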

Assay: mitochondrial Ca2+ retention capacity increase – biochemical, dry powder samples, uHTS hits, Calcium Green-5N, dose response (AID 743360)
Conditions: isolated mitochondria, Ca retention capacity

| Compound | CRC/CRC0 ratio at 12.5 uM (higher = more inhibition) |
| --- | --- |
| CN1CCN(Cc2ccc(NS(=O)(=O)c3ccc(F)c(Cl)c3)cc2)CC1 | 1.07 |
| COc1ccc(/C=C/C(=O)Nc2cccc(Cl)c2)cc1O | 6.53 (active) |
| COc1ccc(Cl)cc1C(=O)Nc1ccc(CN2CCOCC2)cc1 | 1.2 (active) |
| O=C(Nc1ccccc1C(F)(F)F)c1cc(-c2ccccc2)on1 | > 1 |
| CCN(C(=O)c1cc(Cl)ccc1OC)c1ccccc1 | > 1 |
| Cc1c(Cl)cccc1NC(=O)c1cc(-c2cccc(O)c2)on1 | 6 (active) |
| O=C(Nc1ccc(CN2CCCCC2)cc1)c1cc(Cl)ccc1O | 1.1 (active) |
| CN1CCN(Cc2ccc(NS(=O)(=O)c3cccc(Cl)c3)cc2)CC1 | 1.01 |
| COc1ccc(Cl)cc1C(=O)Nc1ccc(CN2CCNCC2)cc1 | 1.65 (active) |
| Cc1ccc(NC(=O)c2cc(-c3cccc(O)c3)on2)cc1Cl | 2.58 (active) |
| O=C(Nc1ccc(Cl)cc1)c1cc(-c2cccc(O)c2)on1 | 3.44 (active) |
| COc1ccc(NC(=O)c2cc(-c3ccc(Cl)cc3)on2)cc1Cl | > 1 |
| CN1CCN(c2ccc(NS(=O)(=O)c3cc(Cl)cc(Cl)c3)cc2)CC1 | 1.11 (active) |
| COc1c(Cl)cccc1NC(=O)c1cc(-c2cccc(O)c2)on1 | 1.82 (active) |
| COc1ccc(Cl)cc1C(=O)Nc1ccc(N2CCOCC2)cc1 | > 1 |
| CCc1ccccc1NC(=O)c1cc(-c2ccccc2)on1 | > 1 |
| O=C(Nc1cc(Cl)ccc1Cl)c1cc(-c2cccc(O)c2)on1 | 4.67 (active) |

| Compound | CRC/CRC0 ratio at 12.5 uM (higher = more inhibition) |
| --- | --- |
| O=C(Nc1ccc(Br)cc1)c1cc(C2CC2)on1 | 1.06 |
| CC1(C)CCN(CCCC(=O)c2ccc(Br)cc2)CC1 | 1.1 (active) |
| CN1CCN(c2ccc(Cl)cc2NC(=O)/C=C/c2cccc(F)c2)CC1 | 1.53 (active) |
| COc1ccc(Cl)cc1C(=O)Nc1ccc(CCN2CCNCC2)cc1 | 1.31 (active) |
| CN1CCN(CCc2ccc(NS(=O)(=O)c3cc(Cl)cc(Cl)c3)cc2)CC1 | 1.09 |
| CN1CCN(Cc2ccc(NC(=O)c3cccc(OCc4ccccc4)c3)cc2)CC1 | 2.26 (active) |
| O=S(=O)(Nc1ccc(CN2CCCCC2)cc1)c1ccc(F)c(Cl)c1 | 1.07 |
| CN1CCN(c2ccc(NS(=O)(=O)c3cccc(Cl)c3)cc2)CC1 | 1.05 |
| COc1ccc(Cl)cc1C(=O)Nc1ccc(CCN2CCN(C(=O)OC(C)(C)C)CC2)cc1 | 1.37 (active) |
| Cc1ccc(Cl)cc1NC(=O)c1cc(-c2cccc(O)c2)on1 | 9.18 (active) |
| O=C(Nc1ccc(OCc2ccccc2)c(Cl)c1)c1cc(-c2cccc(O)c2)on1 | > 1 |
| O=C(Nc1cccc(Cl)c1)c1cc(-c2ccc(Cl)cc2)on1 | > 1 |
| COc1ccc(Cl)cc1C(=O)Nc1ccc(CCN2CCN(C)CC2)cc1 | 1.37 (active) |
| O=S(=O)(Nc1ccc(CCN2CCCCC2)cc1)c1ccc(F)c(Cl)c1 | 1.07 |
| Cc1ccc(-c2cc(C(=O)Nc3cccc(Cl)c3)no2)cc1 | > 1 |
| COc1ccc(Cl)cc1C(=O)Nc1ccc(CN2CCCCC2)cc1 | 1.8 (active) |
